High-throughput results from PubChem.
DAX1 inh-1 = DAX1 (NR0B1) inhibition, primary screen; HEK293T StAR-luciferase reporter, SF-1/DAX-1 repression relief; inhibition, % at 6.8 µM; 370,000 tested, 1.1% active; AID 652010;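 active means inhibition above the mean over all tested compounds plus 3 SD, cut at about 3.6% in these data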;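 further: higher inhibition means more luminescence from relief of DAX-1 repression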
ssDAF-12 act = S. stercoralis DAF-12 activation, primary screen; AID 652126; 370,000 tested, 1% active; HEK293 ssDAF-12/GRIP1 lit1-tk-luc reporter, luminescence; % of 3 µM dafachronic acid response; activation, % at 6.8 µM;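 active means activation above the mean over all tested compounds plus 3 SD, cut at about 0.9% in these data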
DAX1 inh-2 = inhibitors of human orphan nuclear receptor DAX1 (NR0B1); P51843; HEK293 Gal4-DAX1 luciferase reporter, luminescence; inhibition, % at 6.75 µM; 340,000 tested, 0.99% active;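 active means inhibition above the mean over all tested compounds plus 3 SD, cut at about 4.2% in these data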;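 further: inhibition shows as a rise in luminescence from relieved DAX1 repression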
Target sequence (P51843 207-470 limits assumed): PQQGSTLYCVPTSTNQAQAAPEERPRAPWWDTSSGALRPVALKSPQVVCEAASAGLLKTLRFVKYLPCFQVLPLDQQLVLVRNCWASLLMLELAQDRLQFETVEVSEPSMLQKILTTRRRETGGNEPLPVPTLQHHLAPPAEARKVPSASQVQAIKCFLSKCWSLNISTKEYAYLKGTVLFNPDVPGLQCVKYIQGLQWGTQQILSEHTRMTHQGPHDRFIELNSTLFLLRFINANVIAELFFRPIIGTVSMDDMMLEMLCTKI
hcDAF12 agonist = activates DAF-12 receptor from parasite H. contortus; HEK293 hcDAF-12 lit1-tk-luc reporter, luminescence; 0% DMSO, 100% Δ7-dafachronic acid; activation, % at 6.8 µM; 370,000 tested, 1.4% active; AID 652067;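 active means activation above the mean of all tested compounds plus 3 SD, cut at about 5.5% in these data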
hgDAF12 agonist = agonists of H. glycines DAF-12 nuclear receptor; HEK293 GAL4-hgDAF12 UAS-luciferase reporter, agonist luminescence; normalized to butyrate control; activation, % at 6.8 µM; 370,000 tested, 1.8% active; AID 687014;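 active means activation above a cutoff set at the mean of all screened compounds plus 3 SD, cut at about 10% in these data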
Each line names hits and unclear results; the compound was inactive in the other large screens. A selection: hits, their analogues and other compounds. The true share with any hit is near 4.1%.

CCCCCc1ccc(-c2nnc(N)s2)cc1	none
COC(=O)Cc1nnn2c1[C@@H](C)[C@@H](c1ccccc1Br)OC[C@@H]2c1ccccc1	none (no result: DAX1 inh-2)
Cc1cccc(C)c1NC(=O)CN(c1c(C)cccc1C)S(C)(=O)=O	DAX1 inh-2 5.0
CC(=Nc1ccc(O)cc1)c1sc2ccccc2c1O	hgDAF12 agonist 12
CN1CCN(C(=S)c2ccc(-c3cccc(Cl)c3Cl)o2)CC1	hgDAF12 agonist 12
COc1ccc(S(=O)(=O)N2CCOC23CCN(S(=O)(=O)c2ccccc2)CC3)cc1	DAX1 inh-2 4.3
O=C(Cc1ccccc1)N1O[C@H]2C=C[C@@H]1C2	none (no result: DAX1 inh-2)
O=C(N[C@@H](Cc1cccnc1)C(=O)N1CCC[C@H]1C(=O)NCCc1ccccc1Cl)C1CC1	none (no result: DAX1 inh-2)
O=C(O)c1c(-c2ccccc2)oc2ccc(O)cc12	none
Fc1ccc(/C=N/Nc2nn[nH]n2)cc1	DAX1 inh-2 7.1
C=CCN1C=C2C(=O)C(C)(OC(=O)C3CCCC3)C(=O)C=C2C=C1c1ccsc1 (stereo unspecified)	ssDAF-12 act 1.4
O=C(NCc1ccccc1)[C@@H]1CCCN1C(=O)[C@H]1CCCN1C(=O)c1ccc(Cl)c(Cl)c1	none (no result: DAX1 inh-2)
CN(C)C1=NCCN1CCCC1CCCC1	none
COC(=O)[C@]12C[C@H](CC(=O)NCc3cccs3)C(=O)N(Cc3ccc(Cl)cc3Cl)C1=C[C@H](C(C)(C)C)O[C@@H]2C	none (no result: DAX1 inh-2)
COc1ccc(Cc2c(C)nc(N)nc2Cl)cc1	ssDAF-12 act 1.7
O=C(O)[C@@H]1Cc2ccccc2N1	ssDAF-12 act 1.0
Cn1cc(C(=O)N2CCc3ccccc32)cn1	ssDAF-12 act 1.2, hcDAF12 agonist 6.5
Cc1nnc(NC(=O)c2ccc(-c3ccc(Cl)cc3)o2)s1	none
CCN1CCN(CCCNC(=O)CCC(=O)N2CCOc3ccccc32)CC1	hcDAF12 agonist 5.7
CCOc1ccc(-c2nc(CSCC(=O)NC3CCC3)c(C)o2)cc1	none (no result: DAX1 inh-1, DAX1 inh-2)
CN(C)C1=NCCN1CC1CCCC1	ssDAF-12 act 1.2
CCOC(=O)/C(C#N)=C/c1cn(CCC(=O)O)nc1-c1ccc(OC)cc1	DAX1 inh-2 6.6
Cc1cnc(NC(=O)COc2ccccc2)s1	hgDAF12 agonist 12
O=[N+]([O-])c1ccc(COc2cccc(CO)c2)cc1	none (no result: DAX1 inh-2)
N[C@H](C(=O)Nc1ccc(Cl)cc1C(=O)c1ccc[nH]1)c1ccccc1	none (no result: DAX1 inh-1, DAX1 inh-2)
CCCOc1cccc(C2C(C(=O)c3ccc(C)o3)=C(O)C(=O)N2CCN2CCOCC2)c1 (stereo unspecified)	hcDAF12 agonist 5.8
O[C@H](COc1ccc(OC(F)(F)F)cc1)CN1CCC(C(O)(c2ccccc2)c2ccccc2)CC1	none (no result: DAX1 inh-2)
COc1ccc(-n2cc(COC(=O)NCCc3ccccc3)nn2)cc1	none (no result: DAX1 inh-2)
N#C/C(=C\c1ccccc1O)C(=O)Nc1ccccn1	hcDAF12 agonist 5.8
CC(C)CN1CCC(=O)N(CCOc2ccccc2)CC1	DAX1 inh-2 4.3
O=C(Nc1ccncc1)Nc1cccc(Cl)c1Cl	none
CCCCCCCCS(=O)C1CS(=O)(=O)CC1O (stereo unspecified)	DAX1 inh-2 4.7
O=C(Cc1ccccc1)NCC1CCCO1 (stereo unspecified)	none
Cc1cccc(S(=O)(=O)NNC(=O)c2cc(-c3ccc(F)cc3)nc3ccccc23)c1	DAX1 inh-2 4.3
O=C(CSc1nnc(NC(=O)c2ccc3c(c2)OCO3)s1)NCc1ccco1	hcDAF12 agonist 5.9, hgDAF12 agonist 13
O=C(NCCc1ccccc1)c1ccccc1SCC(=O)N1CCCC1	ssDAF-12 act 1.2, hcDAF12 agonist 6.4
CN=C1NC(=O)/C(=C\c2cc(C)n(-c3ccccc3F)c2C)S1	none (no result: DAX1 inh-1, DAX1 inh-2)
CC(CN1CCOCC1)OC(=O)c1ccc2c(c1)OCCO2 (stereo unspecified)	hgDAF12 agonist 11
CC(C)(O)c1[nH]c2cc(F)ccc2c1C(C)(C)O	hcDAF12 agonist 5.7
Cc1ccc(CN2CCCCC(NC(=O)c3cccc(F)c3)C2=O)cc1 (stereo unspecified)	none (no result: DAX1 inh-2)
c1ccn2c(c1)nc1c2nc2ccccn21	ssDAF-12 act 1.1, hgDAF12 agonist 13
O=C(NC1=NCCS1)c1cc(-c2ccc(-c3ccccc3)cc2)nc2ccccc12	ssDAF-12 act 0.9
O=C(CN1CCN(c2ccccc2O)CC1)NC(=O)NCc1ccco1	none
CN(C)/C=N/c1ncc(C(=O)c2ccc(-c3ccccc3)cc2)s1	hgDAF12 agonist 12
